In the antibiotic and cytotoxicity screens of Wong et al. (2023):
Among all 39,000 compounds or so, about 3,300 (8.5%) were called active. What follows is part of a selection rich in actives, with near analogues and random picks from the rest.

Test system: HepG2
Experiment: cytotoxicity call (relative viability < 0.9)
Conditions: 10 µM

Row | Structure (SMILES) | cytotoxicity call
1 | C[C@@H](O)CC1=C[C@H]([C@@H](C)O)OC1=O | inactive
2 | c1coc(CNC[C@H]2Cn3nncc3CO2)c1 | inactive
3 | COc1ccc(CN(C)C[C@@H]2OCCCC[C@@H](C)Oc3ccc(NC(=O)Nc4ccc(C(F)(F)F)cc4)cc3C(=O)N([C@H](C)CO)C[C@@H]2C)cc1 | active
4 | NNC(=O)CNc1ccc2c(c1)OCO2 | inactive
5 | C[C@@H]1CN([C@H](C)CO)C(=O)c2cc(NC(=O)Nc3ccc(F)cc3)ccc2O[C@@H](C)CCCCO[C@H]1CN(C)S(=O)(=O)c1cccs1 | inactive
6 | C[C@@H]1CN([C@@H](C)CO)C(=O)c2cccc(NC(=O)Nc3ccc(C(F)(F)F)cc3)c2O[C@@H]1CN(C)Cc1ccc(-c2ccccc2)cc1 | inactive
7 | O=C(C[C@@H]1C[C@H]2c3cc(NC(=O)NC4CCCC4)ccc3O[C@H]2[C@H](CO)O1)NCc1ccc(Oc2ccccc2)cc1 | inactive
8 | Cn1cnc([N+](=O)[O-])c1Sc1[nH]cnc2ncnc1-2 | active
9 | C[C@@H]1CCCCO[C@@H](CN(C)Cc2ccc(C(F)(F)F)cc2)[C@H](C)CN([C@H](C)CO)C(=O)c2cc(NC(=O)Nc3ccc(C(F)(F)F)cc3)ccc2O1 | inactive
10 | OCC1OC(OC2C(CO)OC(O)C(O)C2O)C(O)C(O)C1O (stereo unspecified) | inactive
11 | CCC(=O)N1Cc2cc(C(=O)Nc3nccs3)nc(-c3cccc(-c4ccccc4OC)c3)c2[C@H]1CCO | inactive
12 | O=C(C[C@H]1CC[C@H]2[C@@H](COC[C@@H](O)CN2S(=O)(=O)c2ccc(Cl)cc2)O1)NCc1ccncn1 | inactive
13 | C[C@@H]1CN([C@@H](C)CO)C(=O)c2cc(NC(=O)C3CCCCC3)ccc2O[C@@H](C)CCCCO[C@@H]1CN(C)Cc1ccccc1 | inactive
14 | COc1ccc(S(=O)(=O)Nc2ccc3c(c2)C(=O)N([C@H](C)CO)C[C@@H](C)[C@H](CN(C)C(=O)Nc2ccc(F)cc2)OCCCC[C@H](C)O3)cc1 | inactive
15 | Cc1cc(O)cc(=O)o1 | inactive
16 | c1ccc2nc(-c3cn[nH]c3)ccc2c1 | inactive
17 | Nc1nc(Cl)nc2c1ncn2[C@@H]1O[C@H](CO)[C@@H](O)[C@H]1O | inactive
18 | COc1ccc(NC(=O)Nc2cccc3c2O[C@H](CN(C)Cc2ccc(-c4ccccc4)cc2)[C@@H](C)CN([C@@H](C)CO)C3=O)cc1 | active
19 | COc1ccc(S(=O)(=O)Nc2ccc3c(c2)C(=O)N([C@H](C)CO)C[C@H](C)[C@H](CN(C)S(=O)(=O)c2c(C)noc2C)O3)cc1 | inactive
20 | C[C@@H]1CN([C@H](C)CO)C(=O)Cc2cc(NC(=O)Nc3ccc(C(F)(F)F)cc3)ccc2O[C@@H]1CN(C)Cc1ccc(Cl)c(Cl)c1 | active
21 | O=C(C[C@@H]1CC[C@@H]2[C@H](COC[C@@H](O)CN2S(=O)(=O)c2ccccc2)O1)N1CCc2ccccc2C1 | inactive

Row | Structure (SMILES) | cytotoxicity call
22 | C[C@@H]1CCCCO[C@H](CN(C)C(=O)Nc2ccc(C(F)(F)F)cc2)[C@H](C)CN([C@@H](C)CO)C(=O)c2cc(NS(=O)(=O)c3ccc(Cl)cc3)ccc2O1 | inactive
23 | COc1ccc(C#Cc2cnc3c(c2)C(=O)N([C@H](C)CO)C[C@H](C)[C@H](CN(C)S(=O)(=O)c2ccc(C)cc2)O3)cc1OC | inactive
24 | COCC1=C(C(=O)OC(C)OC(=O)OC(C)C)N2C(=O)C(NC(=O)C(=NOC)c3csc(N)n3)C2SC1 (stereo unspecified) | inactive
25 | NC(=O)NCC#Cc1ccc2c(c1)[C@]1(C(=O)N2)[C@H](c2ccccc2OCCO)N2[C@H](c3ccccc3)[C@H](c3ccccc3)OC(=O)[C@H]2[C@@H]1C(=O)O | inactive
26 | C[C@@H]1CN([C@H](C)CO)C(=O)c2c(c3ccccc3n2C)-c2ccccc2CO[C@H]1CN(C)C(=O)Nc1ccc(-c2ccccc2)cc1 | active
27 | CC(C=CC=C(C)C=CC1=C(C)C(=O)CCC1(C)C)=CC=CC=C(C)C=CC=C(C)C=CC1=C(C)C(=O)CCC1(C)C [CANTHAXANTHIN (euglenanone) ] | inactive
28 | Cc1ccc(S(=O)(=O)Nc2ccc3c(c2)C(=O)N([C@@H](C)CO)C[C@H](C)[C@H](CN(C)Cc2ccc4c(c2)OCO4)OCCCC[C@@H](C)O3)cc1 | inactive
29 | CCNC(=S)NCC1CC1 | inactive
30 | C[C@@H]1CN([C@@H](C)CO)C(=O)c2cc(NS(=O)(=O)c3ccc(Cl)cc3)ccc2O[C@@H](C)CCCCO[C@@H]1CN(C)S(=O)(=O)c1ccc(Cl)cc1 | active
31 | COc1ccc([Si](C)(C)[C@H]2[C@H](CCn3cc([C@H](O)c4ccccc4)nn3)O[C@@]3(C(=O)N(Cc4ccc(N5C(=O)c6cccc7cccc5c67)cc4)c4ccccc43)[C@@H]2C)cc1 | inactive
32 | C[C@@H]1CCCCO[C@@H](CN(C)S(=O)(=O)c2ccc(Cl)cc2)[C@@H](C)CN([C@@H](C)CO)C(=O)c2cc(NC(=O)Nc3cccc4ccccc34)ccc2O1 | active
33 | C[C@@H]1CN([C@@H](C)CO)C(=O)c2cc(NC(=O)NC3CCCCC3)ccc2O[C@@H](C)CCCCO[C@@H]1CN(C)S(=O)(=O)c1ccc(F)cc1 | inactive
34 | CC(C)(C)c1ccc(NC(=O)N[C@H]2CCCc3ccccc32)cc1 | active
35 | O=C(C[C@H]1C[C@H]2c3cc(NC(=O)c4ccc5c(c4)OCO5)ccc3O[C@H]2[C@@H](CO)O1)NCc1ccc(Oc2ccccc2)cc1 | active
36 | C[C@@H]1CN([C@@H](C)CO)C(=O)c2cc(NC(=O)Cc3ccccc3)ccc2O[C@@H](C)CCCCO[C@@H]1CN(C)CC1CCCCC1 | inactive
37 | C[C@@H]1CCCCO[C@H](CN(C)C(=O)Nc2ccc3c(c2)OCO3)[C@H](C)CN([C@@H](C)CO)C(=O)c2cc(NS(=O)(=O)c3cccs3)ccc2O1 | inactive
38 | COc1ccc(S(=O)(=O)N(C)C[C@@H]2OCCCC[C@H](C)Oc3ccc(NS(=O)(=O)c4ccc(Cl)cc4)cc3C(=O)N([C@@H](C)CO)C[C@@H]2C)cc1 | active
39 | COC(=O)c1c(CC[C@@H](CO)NC(=O)NCCn2cc(C3(O)CCCC3)nn2)oc(C(C)=O)c1C(=O)OC | inactive
40 | Cc1ccc(S(=O)(=O)N(C)C[C@@H]2OCCCC[C@@H](C)Oc3ccc(NC(=O)Nc4ccc(F)cc4)cc3C(=O)N([C@H](C)CO)C[C@H]2C)cc1 | active
41 | COc1cccc(C#Cc2ccc3c(c2)O[C@H](CN(C)C(C)=O)[C@@H](C)CN([C@H](C)CO)S3(=O)=O)c1 | inactive
42 | C[C@@H]1CN([C@@H](C)CO)C(=O)Cc2cc(NS(=O)(=O)c3ccc(F)cc3)ccc2O[C@@H]1CN(C)Cc1ccc(Cl)c(Cl)c1 | active

Row | Structure (SMILES) | cytotoxicity call
43 | C[C@@H]1CN([C@H](C)CO)C(=O)c2cccc(NS(=O)(=O)c3ccc(F)cc3)c2O[C@@H]1CN(C)Cc1ccncc1 | inactive
44 | COc1ccc(NC(=O)Nc2cccc3c2O[C@H](CN(C)Cc2ccc(-c4ccccc4)cc2)[C@@H](C)CN([C@H](C)CO)C3=O)cc1 | inactive
45 | C[C@@H]1CN([C@H](C)CO)C(=O)c2cccc(NS(=O)(=O)c3ccc(Cl)cc3)c2O[C@H]1CN(C)Cc1ccc(C(=O)Nc2ccccc2N)cc1 | inactive
46 | Cc1ccc(S(=O)(=O)Nc2ccc3c(c2)C(=O)N([C@H](C)CO)C[C@@H](C)[C@@H](CN(C)S(=O)(=O)c2ccccc2)O3)cc1 | inactive
47 | Cc1cc(C(=O)Nc2cccc3c2O[C@@H](CN(C)Cc2ccc(Oc4ccccc4)cc2)[C@H](C)CN([C@@H](C)CO)C3=O)n(C)n1 | inactive
48 | C[C@@H]1CN([C@@H](C)CO)C(=O)c2cc(NS(=O)(=O)c3ccccc3)ccc2O[C@@H]1CN(C)S(C)(=O)=O | inactive
49 | CN([C@@H](c1ccccc1)c1ccccn1)S(=O)(=O)c1cn(C)c(=O)n(C)c1=O | inactive
50 | C[C@H](CO)N1C[C@H](C)[C@H](CN(C)C(=O)Nc2ccccc2)OCCCC[C@H](C)Oc2ccc(NC(=O)CCC(F)(F)F)cc2C1=O | inactive
51 | COc1ccc(NC(=O)Nc2cccc3c2O[C@@H](CN(C)Cc2ccc(C(F)(F)F)cc2)[C@@H](C)CN([C@H](C)CO)C3=O)cc1 | inactive
52 | Nc1ncnc2c1ncn2[C@@H]1O[C@H](COP(=O)(O)O)[C@@H](O)[C@H]1O | inactive
53 | Cc1[nH]c(=O)[nH]c(=O)c1S(=O)(=O)N1CCC(C(=O)NCCC(C)C)CC1 | inactive
54 | C[C@H]1CN([C@@H](C)CO)C(=O)c2cc(NC(=O)Nc3ccc(C(F)(F)F)cc3)ccc2O[C@H]1CN(C)Cc1ccncc1 | inactive
55 | C[C@H](CO)N1C[C@H](C)[C@@H](CN(C)C(=O)C2CCCCC2)OCCCC[C@H](C)Oc2ccc(NC(=O)Nc3ccccc3)cc2C1=O | inactive
56 | C#CCN([C@H](/C=C/C1CC1)[C@@H](O)Cc1ccccc1)[C@@H](Cc1ccc(-n2cc(COc3ccccc3/C=C(C)/C=C/C(=O)NO)nn2)cc1)C(=O)OC | inactive
57 | Cc1ccc(S(=O)(=O)Nc2ccc3c(c2)C(=O)N([C@H](C)CO)C[C@H](C)[C@@H](CN(C)C(=O)c2ccccc2)OCCCC[C@H](C)O3)cc1 | inactive
58 | CC(C)NC(=O)N(C)C[C@@H]1Oc2ccc(NC(=O)Nc3ccc4c(c3)OCO4)cc2C(=O)N([C@@H](C)CO)C[C@@H]1C | active
59 | COc1ccc([Si](C)(C)[C@H]2[C@H](CCO)O[C@@]3(C(=O)N(Cc4cccc(N5C(=O)c6ccccc6Oc6ccccc65)c4)c4ccccc43)[C@@H]2C)cc1 | active
60 | O=C(C[C@@H]1C[C@H]2c3cc(NS(=O)(=O)c4ccc(F)cc4)ccc3O[C@H]2[C@@H](CO)O1)N1CCOCC1 | inactive
61 | Cn1nnnc1NCc1ccccc1 | inactive
